In all, about 340,000 compounds went through this assay and about 470 (0.14%) were called active. The full list was thinned out, with actives kept by preference. Values without a mark were called inactive.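 Rule for the calls: active = mean activation of 30% or more, with every replicate also reaching 30%; inconclusive = mean activation of 30% or more but some replicate falls short; inactive = the rest.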

The assay in a line: miR-122 suppressors via Renilla sensor increase, primary screen, cell-based, Huh7 psiCHECK-miR122, Renilla luciferase, single point (AID 623901).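 Note: 0% = median of neutral control wells and 100% = median of positive control wells; higher luciferase signal means stronger suppression of miR-122 activity.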 The note with it: 48 h, at 12.5 µM, hits give high values.
As for `CO[C@@H]1CN(C)C(=O)c2cc(NS(=O)(=O)CC(F)(F)F)ccc2OC[C@H](C)N(C)C[C@H]1C`, the activation was -2.27%.

In the case of `CO[C@H]1CN(C)C(=O)c2cc(NS(=O)(=O)c3ccccc3)ccc2OC[C@H](C)N(C)C[C@@H]1C`, the activation was -1.29%.

For the compound `C[C@H](CO)N1C[C@H](C)[C@@H](CN(C)Cc2ccncc2)Oc2ncc(C#CC3CC3)cc2C1=O`, the activation is -22.7%.

Consider `CCc1ccc(-c2cc(C)no2)cc1S(=O)(=O)NCCc1ccc(S(N)(=O)=O)cc1`, for which the activation was -124%.

For the compound `COc1ccccc1NC(=O)N(C)C[C@@H]1Oc2ncc(C#CCC(C)C)cc2C(=O)N([C@@H](C)CO)C[C@@H]1C`, the activation was 3.82%.

On to `C[C@@H]1CN([C@H](C)CO)C(=O)c2cc(C#CC3(O)CCCC3)cnc2O[C@H]1CN(C)Cc1ccncc1`, for which the activation was -9.22%.

Take `COc1ccc(OCCCC(=O)NCCc2ccccc2)cc1`: the activation is -223%.

For the compound `CCCN1C[C@@H](C)[C@@H](OC)CN(C)C(=O)c2ccc(NS(C)(=O)=O)cc2OC[C@@H]1C`, the activation was -0.143%.

On to `CC1CCCCC1NC(=O)/C(C#N)=C/C=C/c1ccccc1[N+](=O)[O-]` (stereo not drawn), for which the activation is -102%.

With `Cc1ccc(NS(=O)(=O)c2cc3c(cc2C)NC(=O)CO3)cc1`, the activation was -92.7%.

With `CCCOC(=O)c1[nH]c2c(c1C)C(=O)CC(c1cccs1)C2` (stereo not drawn), the activation was -94%.

On to `C[C@@H]1CN([C@@H](C)CO)C(=O)c2cc(-c3cncnc3)cnc2O[C@H]1CN(C)Cc1cncnc1`, for which the activation is 9.2%.

In the case of `CCC(=O)N(C)C[C@@H]1Oc2ncc(C#C[C@H](C)O)cc2C(=O)N([C@@H](C)CO)C[C@@H]1C`, the activation is -1.06%.

`O=C(CC(O)(C(F)(F)F)C(F)(F)F)Nc1ccc(Cl)c(Cl)c1`: the activation is 63% (active).

For the compound `CC1=C(C)CC(C(=O)NNC(=O)c2ccccc2O)C(C(=O)O)C1` (stereo not drawn), the activation was -151%.

For `C[C@@H]1CN([C@@H](C)CO)S(=O)(=O)c2ccc(-c3ccncc3)cc2O[C@@H]1CN(C)C(=O)Nc1ccc(F)cc1`, the activation is -17.3%.

As to `C[C@H](CO)N1C[C@H](C)[C@H](CN(C)Cc2ccccn2)Oc2ncc(C#CCc3ccccc3)cc2C1=O`, the activation is -4.42%.

With `CC(C)CC#Cc1cnc2c(c1)C(=O)N([C@H](C)CO)C[C@H](C)[C@H](CN(C)C(=O)Nc1ccccc1F)O2`, the activation is 4.61%.

On to `CO[C@H]1CN(C)C(=O)c2ccc(NC(=O)Nc3ccc(F)cc3)cc2OC[C@@H](C)NC[C@H]1C`, for which the activation is -0.877%.

Regarding `CCC(=O)N(C)C[C@@H]1Oc2cc(C#Cc3cccnc3)ccc2S(=O)(=O)N([C@H](C)CO)C[C@@H]1C`, the activation was -5.93%.

`O=C(Nc1cc(S(=O)(=O)Nc2ccc(Cl)cc2)ccc1O)c1ccc(F)cc1F`: the activation is -118%.

For `C[C@H](CO)N1C[C@H](C)[C@@H](CN(C)C(=O)C2CCOCC2)Oc2cc(-c3ccc(C(=O)N(C)C)cc3)ccc2S1(=O)=O`, the activation is -12.2%.

Consider `C[C@H](O)C#Cc1ccc2c(c1)O[C@@H](CN(C)Cc1cccnc1)[C@H](C)CN([C@H](C)CO)S2(=O)=O`, for which the activation was 0.774%.

As for `Cc1c(-c2ccccc2)cn2c1-c1ccc(C)n1CC2`, the activation was -248%.

As for `C[C@H]1CN([C@@H](C)CO)C(=O)c2cc(-c3cccc(F)c3)cnc2O[C@@H]1CN(C)S(C)(=O)=O`, the activation is -3.18%.

Regarding `CNC[C@@H]1Oc2cc(C#CC3CCCC3)ccc2S(=O)(=O)N([C@@H](C)CO)C[C@@H]1C`, the activation was 32.4% (active).

As for `O=C(Cc1ccccc1)N1C[C@@H]2[C@H](c3ccccc31)[C@@H](CO)N2C(=O)Nc1ccc(F)cc1`, the activation is -92.3%.

As for `C[C@@H]1CN([C@@H](C)CO)S(=O)(=O)c2ccc(C#Cc3ccc(F)cc3)cc2O[C@H]1CN(C)S(C)(=O)=O`, the activation was 0.672%.

Turning to `C[C@H](CO)N1C[C@H](C)[C@H](CN(C)C(=O)Nc2ccc3c(c2)OCO3)Oc2ncc(C#Cc3cccc(F)c3)cc2C1=O`, the activation was 5.6%.

In the case of `COCC(=O)Nc1ccc2c(c1)OC[C@H](C)NC[C@@H](C)[C@H](OC)CN(C)C2=O`, the activation was -4.6%.

Consider `Cc1ccc(S(=O)(=O)NC2CCCCCC2)cc1`, for which the activation was -106%.

Regarding `CC(C)CNS(=O)(=O)c1ccc(OCC(=O)Nc2ccc3c(c2)OCO3)c(Cl)c1`, the activation was -303%.

`CCC(=O)Nc1ccc2c(c1)OC[C@H](C)N(C(=O)c1ccccc1F)C[C@@H](C)[C@H](OC)CN(C)C2=O`: the activation is -3.57%.

Consider `C[C@H](CO)N1C[C@H](C)[C@H](CN(C)C(=O)C2CCOCC2)Oc2ncc(C#Cc3ccccc3F)cc2C1=O`, for which the activation was -1.81%.

Consider `C[C@@H]1CN([C@@H](C)CO)S(=O)(=O)c2ccc(C#C[C@@H](C)O)cc2O[C@@H]1CN(C)C(=O)Cc1ccccn1`, for which the activation was 2.54%.

Consider `CO[C@@H]1CN(C)C(=O)c2cc(NC(=O)C3CCOCC3)ccc2OC[C@H](C)N(C)C[C@H]1C`, for which the activation is 0.196%.

Turning to `CCC(=O)N(C)C[C@@H]1Oc2cc(C#C[C@H](C)O)ccc2S(=O)(=O)N([C@@H](C)CO)C[C@H]1C`, the activation was -2.5%.

Regarding `COc1cccc2sc(N(CCCN(C)C)C(=O)C(c3ccccc3)c3ccccc3)nc12`, the activation was 74.2% (active).

As for `OCC(O)C1OCOC(C(O)CO)C1O` (stereo not drawn), the activation is -93%.

As for `N=c1c2c(-c3ccccc3)c(-c3ccccc3)n(Cc3ccccc3)c2ncn1CCCO`, the activation is 42.7% (active).

As for `COc1ccc(/C=C/C(=O)Nc2ccc(C34CC5CC(CC(O)(C5)C3)C4)cc2)cc1OC`, the activation was 56.9% (active).

Consider `CCC(=O)Nc1ccc2c(c1)OC[C@H](C)N(C(=O)c1ccncc1)C[C@H](C)[C@H](OC)CN(C)C2=O`, for which the activation is -2.72%.

As to `COCC(=O)Nc1ccc2c(c1)OC[C@H](C)NC[C@H](C)[C@H](OC)CN(C)C2=O`, the activation is -0.878%.

Values taken from PubChem BioAssay AID623901 (Broad Institute, 2012).
